Test results taken from PubChem BioAssay AID602376 (Johns Hopkins Ion Channel Center, 2012).
Potency and affinity values are given separately. Inconclusive results are not listed.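 Rule for the calls: active = raises choline transporter activity at one or more tested doses and gives a fitted dose-response curve; inconclusive = no clear call, values can overlap the other calls; inactive = no choline transporter activation at any dose, or no curve.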

Biological target: High affinity choline transporter 1 (Homo sapiens) (UniProt Q9GZV3)
Sequence (Q9GZV3 whole entry, looked up): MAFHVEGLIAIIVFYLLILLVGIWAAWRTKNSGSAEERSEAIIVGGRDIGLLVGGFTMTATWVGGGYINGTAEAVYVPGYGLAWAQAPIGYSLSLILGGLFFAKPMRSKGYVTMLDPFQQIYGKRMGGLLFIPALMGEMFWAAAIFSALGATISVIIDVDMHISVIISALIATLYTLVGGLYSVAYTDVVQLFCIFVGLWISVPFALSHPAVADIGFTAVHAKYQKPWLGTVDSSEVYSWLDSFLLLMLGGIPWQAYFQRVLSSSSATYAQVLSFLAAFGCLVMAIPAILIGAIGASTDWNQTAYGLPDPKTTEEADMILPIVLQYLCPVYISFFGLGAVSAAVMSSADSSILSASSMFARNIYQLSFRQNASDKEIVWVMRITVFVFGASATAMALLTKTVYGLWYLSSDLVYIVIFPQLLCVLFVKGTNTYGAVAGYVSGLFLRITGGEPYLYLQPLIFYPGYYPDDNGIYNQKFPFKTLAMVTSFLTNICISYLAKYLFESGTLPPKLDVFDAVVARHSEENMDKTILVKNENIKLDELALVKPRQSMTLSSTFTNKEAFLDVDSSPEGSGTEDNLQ
Test: CHT activators, dose response, cell-based, 10-point CRC, membrane potential dye (AID 602376)
Conditions: HEK293-CHT, choline-induced membrane potential dye, cells express CHT LV-AA mutant; series mostly up to 67 µM; percent activation: at the top concentration

Percent activation, inactive:
CCc1cc2c(N3CCN(c4ccccc4)CC3)ncnc2s1 61.9%, CCCCn1c(N)c(N(CCC(C)C)C(=O)c2ccc(COc3ccccc3)o2)c(=O)[nH]c1=O 58.5%, Cc1ccc(S(=O)(=O)c2nc(-c3ccco3)oc2SC(C)C)cc1 67.7%, COC(=O)C1=C(C)N(Cc2ccccc2)C(=NCC(C)C)N[C@H]1c1ccccc1 156%, COc1ccc(Br)cc1CN(C)C(=O)c1ccccc1OCc1c(C)noc1C 92.1%, N#Cc1c(N)oc(-c2ccco2)c1-c1ccco1 29.4%, CCCCn1c(=N)n(CC(O)COc2ccccc2)c2ccccc21 (stereo not given) 130%, CCc1ccc(NC(=O)CSc2nc3ccccc3c(=O)n2CCCN2CCC(C)CC2)cc1 36.5%, COC(=O)C1=C(C)N(Cc2ccccc2)C(=NCc2ccc(OC)cc2)N[C@H]1c1cccc(F)c1 86%, O=c1c2ccccc2n(CC(O)CN2CCOCC2)c2ccccc12 (stereo not given) 44.9%, CCOC(=O)C1(CC2CC2)CCN(Cc2cn[nH]c2-c2cccc(F)c2)CC1 84.1%, COc1ccc(C(=O)c2coc3ccc(O)c(CN4CCOCC4)c23)cc1 48.5%, CCCC(=O)N1c2ccccc2C(=C2SC(C(=O)OC)=C(C(=O)OC)S2)C(=S)C1(C)C 43.5%, Cc1ccc(-n2c(SCCN)nnc2-c2cccc(C)c2)cc1 20.4%, C=C1CCN(Cc2ccccc2)S(=O)(=O)c2ccccc21 80%, COc1ccc(-c2c(-c3cc(OC)c(OC)c(OC)c3)noc2C)cn1 94.6%, O=C(COc1ccccc1)NCC(c1ccco1)N1CCN(c2ccc(F)cc2)CC1 (stereo not given) 65.2%, COc1ccc(C(C)=O)cc1CSc1nc2ccccc2c(=O)n1-c1ccccc1C 82.6%, COc1cccc(-c2cn(C[C@H]3CC[C@@H]([C@@H]4CC[C@H](Cn5cc(-c6cccc(OC)c6)nn5)O4)O3)nn2)c1 67.4%, COc1ccc(C(N)c2nccc3cc(OC)c(OC)cc23)cc1OC (stereo not given) 48.1%, N=c1c2c(n(Cc3ccc(Cl)c(Cl)c3)c3c1CCC3)CCCC2 70.6%, COc1ccccc1N(C(=O)c1ccco1)C(C(=O)NC1CCCC1)c1cccs1 (stereo not given) 49.6%, CCOC(=O)C1(Cc2ccccc2C(F)(F)F)CCN(Cc2ccon2)CC1 63.5%, CC(C)C1Oc2ccccc2N(CC(=O)NC2CCCCC2)C1=O (stereo not given) 54.6%, Cn1c(=O)c2c(nc(CN3CCN(c4cccc(Cl)c4)CC3)n2CCc2ccccc2)n(C)c1=O 72.6%, Cc1nnc(N2CCC(C(=O)N3CCCCC3)CC2)c2nn(-c3ccc(Cl)cc3)c(C)c12 24.8%, Cc1noc(C)c1CSc1nc2ccccc2c(=O)n1-c1ccccc1 78.5%, CCOc1ccc(S(=O)(=O)NCc2ccco2)c2ccccc12 69.7%, CCn1cc(C(=O)OCC(=O)OC2CC(C)CCC2C(C)C)c(=O)c2ccc(C)nc21 (stereo not given) 70.2%, COc1ccc(-c2c3c(=O)n(C)c(=O)n(C)c3cn2C2CCCCC2)cc1 45.3%, COc1ccccc1C1CC(c2ccc(Cl)cc2)Nc2ncnn21 (stereo not given) 65.7%, O=C(Nc1cccc(Cl)c1N1CCOCC1)c1cc([N+](=O)[O-])ccc1N1CCOCC1 61.5%, Cc1ccc(-c2c(C(=O)N(C)Cc3ccccc3)oc(=O)c3ccccc23)cc1 79.7%, CC(Sc1ccc(Cl)cc1)C(=O)Nc1ccccc1-c1ccccc1 (stereo not given) 50.3%, CCc1ccc(CN(C)C(=O)CCc2nc3ccccc3n(-c3ccc(OC)cc3)c2=O)cc1 88.1%, CCOC(=O)c1c[nH]c2nc(C)ccc2c1=O 14.8%, COc1ccc(-c2noc(CSc3nc4ccccc4c(=O)n3-c3ccccc3)n2)cc1OC 48.1%, O=C(NCCC1=CCCCC1)C1CCN(Cc2cnn(-c3ccccc3)c2-n2cccc2)CC1 33.6%, O=c1c2ccccc2nc2n1C(CSCc1ccc(Cl)cc1)CS2 (stereo not given) 92.1%, CCc1cccc(C)c1NC(=O)CN(C)Cc1ccc(Br)cc1 58.6%
